In paper PMC12136788:
In all, about 24,000 sequences were measured (“enrichment r”: median about 0.99, highest 2% from about 3.7 on). The list comes from a sample in which the highest values are over-represented; it also holds similar and randomly drawn sequences.

T1: UNK ZnF1-3 (human, UniProt Q9C0B0 31-174)
T1 sequence: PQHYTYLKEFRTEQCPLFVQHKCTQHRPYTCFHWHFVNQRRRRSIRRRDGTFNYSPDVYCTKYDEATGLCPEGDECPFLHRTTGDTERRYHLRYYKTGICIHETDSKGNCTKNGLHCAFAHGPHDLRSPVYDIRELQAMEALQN

B1: chr2:47387610:47387611:-_ENSG00000143933_ENST00000272298|hu_mus|FALSE|FALSE (ssRNA)
RNA: GGGAGUUCUACAGUCCGACGAUCUCCACGCAGAGUUACAGCUCCACACUUCAACAACAACAUGCUGACAGUUCCUAAAAGCUACUUUAAAAAAGGCAUAACCCAGAUGUUCCCUCAUUGGACCAACUCCAUCUAAGUUUAGAUCAACAGAGGAUUGAGCAUCA
B2: chr8:104447970:104447971:+_ENSG00000164934_ENST00000297579|hu_hu|hu_hu_hu_mus_False|88_98 (ssRNA)
RNA: GGGAGUUCUACAGUCCGACGAUCAUACACUUCCCUGCUUCGACUUUUGUCUACAGGAAAGAUUCUAAUAGACUUAUCAAAGCUGGCAGACACAAAUUCCUUCCCAGUGGGAGAGUAGUCCACAUCAAGUACUGCAGACACGUGCAACAGAGGAUUGAGCAUCA
B3: chr3:150289932:150289933:+_ENSG00000144895_ENST00000460851|hu_hu|hu_hu_hu_mus_False|28_58 (ssRNA)
RNA: GGGAGUUCUACAGUCCGACGAUCCUUGUAGUUUUUAACAUCCCAUACUUCCAUUUGUCCUCGAAGAUUUCCAAAUCCAGCUAAUACUAAUAUAUGUCCAUGAGGGCUAUAGUAGGCUGCGUUGCGAGGACCAGUCCCAAAGUCCAACAGAGGAUUGAGCAUCA
B4: chr13:51516861:51516862:+_ENSMUSG00000067586_ENSMUST00000087978|mus_mus|FALSE|FALSE (ssRNA)
RNA: GGGAGUUCUACAGUCCGACGAUCCUUGGUGACAUAGAGAAGGGCAAGGCCAAUGAUGGAGCAGAACUUCUUGGCAGUGACCUAUAUACACCAGGAGUGACAUGAGGGGAAGUCUUUAGUUAGUCAGACCAGGGUUACCUAAGGCAACAGAGGAUUGAGCAUCA
B5: chr19:5940991:5940992:-_ENSMUSG00000024833_ENSMUST00000025752|mus_hu|FALSE|FALSE (ssRNA)
RNA: GGGAGUUCUACAGUCCGACGAUCGUUCACACAGACACAGCCGAGGACAUCCUUCACGAAGUACCUCAGCUCUGACGGGAUGAUGAGGACAUCUGGGGUGACAGGCAGCUGUGCGUAAACAUAGAACGACUCAUAGUCAAUGGCCAACAGAGGAUUGAGCAUCA
B6: chr6:168291551:168291552:+_ENSG00000130396_ENST00000400822|hu_mus|motif|central (ssRNA)
RNA: GGGAGUUCUACAGUCCGACGAUCAUGUUUCUUCAUUUUCUUUGGGAUGUAGUCCGGUGGUCUCCUCUUCAACUGAAAGACGGAAAUCCCUUUGUCACUUGGCCAUUCCCUGAAGAUUUGUAAAGGACAUUCAUCAUCGUCAAGCAACAGAGGAUUGAGCAUCA

Biological target: T1, UNK ZnF1-3
Experiment: nsRBNS (natural sequence RNA bind-n-seq); RBNS binding buffer (assumed for nsRBNS): 25 mM Tris pH 7.5, 150 mM KCl, 3 mM MgCl2, 0.01% Triton X-100, 500 ug/ml BSA, 20 U/ml SUPERase-In, 4 C; UNK is unkempt and MSI1 is Musashi-1; names of the RNAs are library labels; protein concentration not given here; high values mean tight binding

Row | Binder | binding signal [enrichment R]
1 | B1 | 1.21
2 | B2 | 0.947
3 | B3 | 1.1
4 | B4 | 1.32
5 | B5 | 1.51
6 | B6 | 0.653
